{
  "source": "PubChem BioAssay AID488857",
  "about": "(Sanford-Burnham Center for Chemical Genomics, 2010)",
  "note": "Hit rate of the full screen: of about 1,400 compounds, about 560 (40%) were called active. So high a share suggests a set chosen from earlier hits. The list shows a part of the results. A number with no mark means an inactive call.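 The calls were made as follows: active = mean inhibition over duplicate tests at 10 µM above 50%; inactive = the rest.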",
  "data": [
    {"assay": "ASC/caspase-1 reporter retest in S. cerevisiae at one dose, specificity check for NALP1 project (AID 488857)", "details": "S. cerevisiae ASC/Caspase-1, beta-galactosidase luminescence, 24 h; at 10 µM; active compounds read high", "values": [
      {"smiles": "CCn1c2ccccc2c2cc(NC(=O)c3ccc(C)c([N+](=O)[O-])c3)ccc21", "inhibition": "45.8%"},
      {"smiles": "O=C(NC1CCCC1)c1ccc(CN2CCOCC2)cc1", "inhibition": "45.1%"},
      {"smiles": "O=C(Nc1nc(-c2ccco2)c(-c2ccco2)s1)C1CCC1", "inhibition": "45.5%"},
      {"smiles": "Clc1ccc2c(N/N=C/c3ccccc3Br)ccnc2c1", "inhibition": "31.4%"},
      {"smiles": "Cc1ccc(-c2csc(NC(=O)c3ccc(F)cc3)c2C(=O)O)cc1", "inhibition": "93.8% (active)"},
      {"smiles": "Cc1ccc(C(=O)NCc2ccco2)cc1S(=O)(=O)Nc1cccc(Cl)c1", "inhibition": "38.6%"},
      {"smiles": "CCOc1cc(/C=N/NC(=O)c2nn(C)cc2Br)ccc1OCc1ccccc1Cl", "inhibition": "26.2%"},
      {"smiles": "CN(C)c1ccc(N=C/C=C2/N(C)c3ccccc3C2(C)C)cc1", "inhibition": "56.5% (active)"},
      {"smiles": "CC(C)CCN(C(=O)Nc1ccccc1)C(C)c1cccs1", "note": "(stereo not drawn)", "inhibition": "42.2%"},
      {"smiles": "Cc1nc(-c2ccccc2)cn2c1nc1ccccc12", "inhibition": "59.9% (active)"},
      {"smiles": "CCCNC(=O)c1nnsc1S(=O)(=O)c1ccc(Cl)cc1", "inhibition": "91% (active)"},
      {"smiles": "O=C(c1ccc(F)cc1)c1cn(Cc2ccc(F)cc2)c2cc3c(cc2c1=O)OCCO3", "inhibition": "44.1%"},
      {"smiles": "COc1ccc(CCN(C)C2CC(=O)N(c3ccccc3)C2=O)cc1OC", "note": "(stereo not drawn)", "inhibition": "51% (active)"},
      {"smiles": "COC1=C(Nc2ccc(O)cc2)C(=O)c2ccccc2C1=O", "inhibition": "40.2%"},
      {"smiles": "COc1ccc(NC(=O)C2CCN(C(=O)c3ccc(OC)cc3)CC2)cc1", "inhibition": "26.8%"},
      {"smiles": "CCCCNC1CCS(=O)(=O)C1", "note": "(stereo not drawn)", "inhibition": "37.9%"},
      {"smiles": "C=CCNCCOc1ccc(C(C)(C)c2ccccc2)cc1", "inhibition": "56.8% (active)"},
      {"smiles": "Cc1cc(Nc2ccccc2)nc2cc(O)ccc12", "inhibition": "99.1% (active)"},
      {"smiles": "Cn1c2ccccc2c(=O)c2c(=O)n(C3CCCCCC3)c(C3CCCCC3)nc21", "inhibition": "53.2% (active)"},
      {"smiles": "Cc1nc2nc3c(cn2n1)C(=O)CCC3", "inhibition": "23.6%"},
      {"smiles": "Cc1ccc(/C(N)=N/OC(=O)c2ccc(Cl)cc2Cl)cc1", "inhibition": "46.2%"},
      {"smiles": "NC(C(=O)O)C1CC(Cl)=NO1", "note": "(stereo not drawn)", "inhibition": "59.1% (active)"},
      {"smiles": "O=[N+]([O-])c1ccc(-n2nnnc2-c2ccccc2)cc1", "inhibition": "19.9%"},
      {"smiles": "Cc1cc(C=C2C(=O)c3ccccc3C2=O)c(C)n1C", "inhibition": "37.7%"},
      {"smiles": "CCCCNCCOCCOc1ccccc1-c1ccccc1", "inhibition": "55.2% (active)"},
      {"smiles": "CC(CC(=O)Nc1cccc(Cl)c1)c1ccccc1", "note": "(stereo not drawn)", "inhibition": "50% (active)"},
      {"smiles": "CC[n+]1c(/C=C/N(C)c2ccccc2)n(-c2ccccc2)c2ccc(-c3nc4ccccc4s3)cc21", "inhibition": "64.5% (active)"},
      {"smiles": "COc1ccc(Nc2ncccc2C(=O)NCc2ccccc2)cc1", "inhibition": "67% (active)"},
      {"smiles": "O=S(=O)(Nc1cccnc1)c1cccs1", "inhibition": "25.8%"},
      {"smiles": "CCOC(=O)CCCNC(=O)COC(=O)c1ccc(O)cc1", "inhibition": "35.5%"},
      {"smiles": "Cc1cc(C(C)(C)C)cc(C)c1S(=O)(=O)N1CC(=O)Nc2ccccc21", "inhibition": "50.1% (active)"},
      {"smiles": "CNC(CC(=O)c1ccc([N+](=O)[O-])cc1)C(Cl)(Cl)Cl", "note": "(stereo not drawn)", "inhibition": "69.4% (active)"},
      {"smiles": "COC(=O)c1cc(=O)n(-c2ccc(F)cc2)c(=Nc2ccc(F)cc2)s1", "inhibition": "39.8%"},
      {"smiles": "c1ccc(-c2nc3cc4ccccc4cc3[nH]2)nc1", "inhibition": "84.5% (active)"},
      {"smiles": "Cc1c(NC(=O)c2cc3c(s2)-c2ccccc2OC3)cccc1[N+](=O)[O-]", "inhibition": "72% (active)"},
      {"smiles": "CC1(C)NC(=O)N(CCCCOc2ccc3ccccc3c2Cl)C1=O", "inhibition": "48.8%"},
      {"smiles": "OCCCN=c1cc(-c2ccccc2)oc2ccc(Cl)cc12", "inhibition": "49.8%"},
      {"smiles": "N=c1n(CC(=O)c2ccc([N+](=O)[O-])cc2)c2ccccc2n1Cc1ccccc1Cl", "inhibition": "28.8%"},
      {"smiles": "CC1=C(C)/C(=N\\OS(=O)(=O)c2ccc(C)cc2)C=CC1=O", "inhibition": "92.7% (active)"},
      {"smiles": "Cc1oc(C(=O)O)cc1COc1ccc2c3c(c(=O)oc2c1)CCC3", "inhibition": "46.1%"},
      {"smiles": "CC1CCCCN1C(=S)Nc1ccc2nc3n(c(=O)c2c1)CCCCC3", "note": "(stereo not drawn)", "inhibition": "40.4%"},
      {"smiles": "Cc1ccccc1N(CC(=O)N/N=C/c1ccccc1Cl)C(=O)c1ccccc1", "inhibition": "35.8%"},
      {"smiles": "CCn1cc(C(=O)O)c(=O)c2cc(F)c(N3CCNCC3)cc21", "inhibition": "30.4%"},
      {"smiles": "CCN(C(=O)c1ccco1)c1nnc(-c2ccc(OC)cc2)s1", "inhibition": "51% (active)"},
      {"smiles": "CC(C)C(C)NC(=O)COc1ccc(S(=O)(=O)N2CCOCC2)cc1[N+](=O)[O-]", "note": "(stereo not drawn)", "inhibition": "12.2%"},
      {"smiles": "CCC(C)C(=O)N1c2ccccc2C(=C2SC(C(=O)OC)=C(C(=O)OC)S2)C(=S)C1(C)C", "note": "(stereo not drawn)", "inhibition": "51.8% (active)"},
      {"smiles": "Cc1ccccc1N=C/C=C1\\N(C)c2ccccc2C1(C)C", "inhibition": "42.5%"},
      {"smiles": "Cc1cc(N/N=C/c2cccc(Cl)c2)nc(NCc2ccccc2)n1", "inhibition": "55.9% (active)"},
      {"smiles": "Cc1ccc(/C(N)=N/OC(=O)c2ccc3c(c2)OCO3)cc1", "inhibition": "86.8% (active)"},
      {"smiles": "CC(NC(=O)/C(C#N)=C/c1ccc(Cl)c([N+](=O)[O-])c1)c1ccccc1", "note": "(stereo not drawn)", "inhibition": "62.2% (active)"},
      {"smiles": "O=C(NCc1cccnc1)C1CCN(S(=O)(=O)c2cccnc2)CC1", "inhibition": "42.8%"},
      {"smiles": "NNC(=S)NCc1cccnc1", "inhibition": "37.2%"},
      {"smiles": "CCC(C)(C)NCC(=O)Nc1ccc(OC(F)(F)F)cc1", "inhibition": "27.4%"},
      {"smiles": "COC(=O)c1ccccc1SC1CC(=O)N(c2ccccc2)C1=O", "note": "(stereo not drawn)", "inhibition": "49.2%"},
      {"smiles": "CCN1/C(=C/c2ccc3ccc(C)cc3[n+]2CC)Sc2ccccc21", "inhibition": "84.9% (active)"},
      {"smiles": "COc1ccc(NC(=O)CC2Sc3ncnn3C2=O)cc1", "note": "(stereo not drawn)", "inhibition": "75.8% (active)"},
      {"smiles": "O=C1c2ccccc2C(Nc2ccc(Cl)cn2)N1Cc1ccccc1", "note": "(stereo not drawn)", "inhibition": "52.1% (active)"},
      {"smiles": "O=C(Oc1ccc(/C=N/NC(=O)c2ccccc2O)cc1)c1ccccc1", "inhibition": "34.4%"},
      {"smiles": "CSc1ccc(CN(C)CC(=O)Nc2ccc(C)cc2Br)cc1", "inhibition": "52.6% (active)"},
      {"smiles": "COCCn1c(SCC(=O)NC(=O)NC(C)(C)C)nc2ccccc21", "inhibition": "40.6%"},
      {"smiles": "CCOC(=O)C1=Nc2ccccc2C1=[N+]=[N-]", "inhibition": "46%"},
      {"smiles": "O=[N+]([O-])c1cc2oc3c(c2c(C=NCc2ccccc2)c1O)CCCC3", "inhibition": "42.5%"},
      {"smiles": "O=C(c1ccccc1)c1ccc(OCC(O)CNC2CCCc3ccccc32)cc1", "note": "(stereo not drawn)", "inhibition": "38.8%"},
      {"smiles": "O=C(OC1CCOC1=O)c1cc(-c2ccc(Br)cc2)nc2ccccc12", "note": "(stereo not drawn)", "inhibition": "46.6%"},
      {"smiles": "CN(C)CCN(Cc1ccccc1)c1nccc(N(C)C)c1C#N", "inhibition": "26.8%"},
      {"smiles": "COC(=O)/C=C/C(=O)Nc1cccc(C(F)(F)F)c1", "inhibition": "60.1% (active)"},
      {"smiles": "CCOC(=O)c1ccc(N2C(=O)CC(N3CCCC(C)C3)C2=O)cc1", "note": "(stereo not drawn)", "inhibition": "49.7%"},
      {"smiles": "CCC(=O)c1ccc(OCC(O)CN2CCN(c3cccc(C(F)(F)F)c3)CC2)cc1", "note": "(stereo not drawn)", "inhibition": "65.7% (active)"},
      {"smiles": "COc1ccc2cnn(-c3ccc(C)cc3)c(=O)c2c1OC", "inhibition": "44%"},
      {"smiles": "CN1/C(=C\\C(=O)Nc2ccc(Cl)cc2)C(C)(C)c2ccccc21", "inhibition": "41.8%"},
      {"smiles": "COc1ccc(C(=O)NC(=S)Nc2ccccc2N2CCCCC2)cc1[N+](=O)[O-]", "inhibition": "68% (active)"},
      {"smiles": "Nc1c(Cl)ncnc1N/N=C/c1ccccn1", "inhibition": "85.2% (active)"},
      {"smiles": "CS(=O)(=O)N1N=C(c2ccco2)CC1c1ccc(Cl)cc1", "note": "(stereo not drawn)", "inhibition": "27.9%"},
      {"smiles": "COc1ccccc1NC(=O)CCN1CCN(Cc2ccccc2)CC1", "inhibition": "45.7%"},
      {"smiles": "N#C/C(=C\\c1ccc([N+](=O)[O-])o1)c1nc2ccccc2[nH]1", "inhibition": "20.7%"},
      {"smiles": "CCN1CCN(C(=S)Nc2ccc(Cl)c(Cl)c2)CC1", "inhibition": "22.7%"},
      {"smiles": "Cc1cc2ncn(/N=C/c3ccc([N+](=O)[O-])s3)c2cc1C", "inhibition": "67.8% (active)"},
      {"smiles": "CC(C)OCCCNC(=O)c1cc2c(=O)n(C)c3ccccc3c2n1C", "inhibition": "30.8%"},
      {"smiles": "CCOC(=O)C(=CNNc1ccsc1C(=O)OC)C(=O)OCC", "inhibition": "41%"},
      {"smiles": "CCC1(CC)Cc2ccccc2C(Nc2c(C)n(C)n(-c3ccccc3)c2=O)=N1", "inhibition": "18.9%"},
      {"smiles": "Nc1ccc2c(c1)C/C(=C/c1ccco1)C2=O", "inhibition": "21.8%"},
      {"smiles": "CCn1c(N2CCN(C(=O)C34CC5CC(CC(C5)C3)C4)CC2)nc2ccccc21", "inhibition": "54.5% (active)"},
      {"smiles": "O=C(CN1CCCCC1)Nc1cccc(Oc2ccccc2)c1", "inhibition": "38.8%"},
      {"smiles": "COc1cccc(NC(=O)Cn2cnc3sc(C)c(S(=O)(=O)N4CCCCC4)c3c2=O)c1", "inhibition": "30.9%"},
      {"smiles": "O=C(/C=C/Sc1ccccc1)c1ccc(Cl)cc1", "inhibition": "44.6%"},
      {"smiles": "COC(=O)C1(C(C[N+](=O)[O-])c2ccc(C)cc2)C(=O)NCC1c1ccco1", "note": "(stereo not drawn)", "inhibition": "49%"},
      {"smiles": "Nc1c2c(nc3sc4c(c13)CCCC4)CCCCCC2", "inhibition": "48.9%"},
      {"smiles": "COc1cccc(CN2CCC(C(=O)N3CCN(c4ccccc4F)CC3)CC2)c1OC", "inhibition": "32.3%"},
      {"smiles": "CCCC(CCC)c1nc2ccncc2[nH]1", "inhibition": "39.7%"},
      {"smiles": "COc1ccc(C(=O)Cn2c(C(=O)/C=C/c3ccccc3)nc3ccccc32)cc1", "inhibition": "39%"},
      {"smiles": "CC1=CCC2C(=O)N(Cc3ccccc3)C(=O)C2C1", "note": "(stereo not drawn)", "inhibition": "33.4%"},
      {"smiles": "CN1CCc2cccc3c2[C@H]1Cc1ccc(O)c(O)c1-3", "inhibition": "50.5% (active)"},
      {"smiles": "O=C(CON=C1c2ccccc2-c2ccccc21)NC12CC3CC(CC(C3)C1)C2", "inhibition": "33%"},
      {"smiles": "COc1ccc(NCc2ccc([N+](=O)[O-])s2)cc1", "inhibition": "30.4%"},
      {"smiles": "O=C1OC(/C=C/c2ccc(Cl)cc2)=NC/1=C/c1ccco1", "inhibition": "39.5%"},
      {"smiles": "CCCCNC(=O)COC(=O)c1ccc(Cl)c(S(N)(=O)=O)c1", "inhibition": "37.4%"},
      {"smiles": "CCN(CC)c1ccc(/C=C2/SC(=O)N(C(C)C)C2=O)o1", "inhibition": "71% (active)"},
      {"smiles": "CC1CCCCN1S(=O)(=O)c1cnc(Cl)c(Br)c1", "note": "(stereo not drawn)", "inhibition": "59.8% (active)"}
    ]}
  ]
}
